Consider 28 compounds from PubChem BioAssay (Tox21).

SMILES strings stand for the structures. “And” between values parts separate entries of the source, which are not always exact repeats. Equal entries are not always repeated. Results filed as inconclusive are left out. More than one record can exist for a structure, and the calls need not agree. The source made the active and inactive calls. Calls follow the shape of the dose curve; as a rule, active = well fitted curve in the direction sought with a large enough effect in the repeat runs; inconclusive = weak or mixed curves; inactive = no such curve, though single readings can be large; an effect the other way counts as inactive or inconclusive.

A short description of assay [1]: Caspase-3/7 induction in CHO-K1 cells by small molecules, qHTS assay (AID 1346980). Also: nearly all actives have a fitted effect of over 15% in size. Also: potency is read from the fitted curve at half-maximal effect. In a few lines:
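Luminescent Caspase-Glo 3/7 read (30min, room temperature) quantified apoptosis induction. Cells were wild-type CHO-K1, treated with compound for 17hr at 37 C and 5% CO2.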

Assay [2] is described as follows: Caspase-3/7 induction in HepG2 cells by small molecules, qHTS cell viability counter screen (AID 1346981). Also: nearly all actives have a fitted effect of over 30% in size. Also: potency is read from the fitted curve at half-maximal effect. The procedure, abridged:
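Steps: seed 2,000 HepG2 cells per well; incubate 5 hr at 37 C; pin-add compounds in DMSO; incubate 16 hr; add CellTiter-Fluor; after 1 hr at 37 C and 5% CO2, read fluorescence.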

Assay [3] has as its target Cytochrome P450 2D6 (Homo sapiens) (UniProt P10635). The experiment in a line: Cytochrome P450 Family 2 Subfamily D Member 6 (CYP2D6) small molecule antagonists: luciferase reporter qHTS assay (AID 1671196). Also: nearly all actives have a fitted effect of over 50% in size. Also: potency is read from the fitted curve at half-maximal effect. In a few lines:
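P450-Glo format: CYP2D6 converts a proluciferin substrate to luciferin in an NADPH-driven reaction lasting 1 h at room temperature. Light output, proportional to CYP2D6 activity, reflects interference by test chemicals.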

Assay [4] deals with Cytochrome P450 2C19 (Homo sapiens) (UniProt P33261). The assay is described as follows: Cytochrome P450 Family 2 Subfamily C Member 19 (CYP2C19) small molecule antagonists: luciferase reporter qHTS assay (AID 1671197). Also: nearly all actives have a fitted effect of over 65% in size. Also: potency is read from the fitted curve at half-maximal effect. The procedure, abridged: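 First, compounds are pinned into enzyme-substrate mix and held 10 min at room temperature. Second, NADPH regeneration solution is added and plates incubate 1 h at 37C. Third, detection reagent is added and luminescence read after 20 min.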
In general terms: A reporter such as luciferase makes a cellular process visible.

For assay [5], the target named is Cytochrome P450 2C9 (Homo sapiens) (UniProt P11712). The experiment in a line: Cytochrome P450 Family 2 Subfamily C Member 9 (CYP2C9) small molecule antagonists: luciferase reporter qHTS assay (AID 1671198). Also: nearly all actives have a fitted effect of over 50% in size. Also: potency is read from the fitted curve at half-maximal effect. In a few lines: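 Enzyme-substrate mix preincubated with compound 10 min at room temperature; reaction started with NADPH regeneration solution, 1 h 37C. Luminescent luciferin product read after 20 min detection reagent.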

The target of assay [6] is Nuclear receptor subfamily 1 group I member 2 (Homo sapiens) (UniProt O75469). The assay is described as follows: Human pregnane X receptor (PXR) small molecule agonists, qHTS assay (AID 1346982). Also: nearly all actives have a fitted effect of over 35% in size. Also: potency is read from the fitted curve at half-maximal effect. In a few lines:
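Agonist mode qHTS: PXR-Luc HepG2 cells plated 5 hr before DMSO-dissolved compounds were pinned in, cultured 24 hr at 37 C, 5% CO2; ONE-Glo luminescence readout.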
(In qHTS, concentration-response curves come from the screen itself.)

Assay [7] has the same target. The experiment in a line: CYP3A4 induction through human pregnane X receptor (PXR) by small molecules, qHTS assay (AID 1346984). Also: nearly all actives have a fitted effect of over 40% in size. In a few lines: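 Steps: seed DPX-2 cells, 5 hr at 37C; pin-transfer compounds; 24 hr at 37C; add Luciferin-IPA (3uM final), 3 hr at 37C; add One-Glo, 30 min RT; read luminescence.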
For assay [8] the target is unchanged. The experiment in a line: Human pregnane X receptor (PXR) activation by small molecules, qHTS assay (AID 1346985). Also: nearly all actives have a fitted effect of over 40% in size. Also: potency is read from the fitted curve at half-maximal effect. The procedure, abridged: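 DPX-2 cells (HepG2 co-transfected with a PXR response element and a CYP3A4-promoter luciferase construct) were seeded at 2,000 per well, rested 5 hr at 37C, then exposed to DMSO-dissolved compounds for 24 hr. Activation was read as luciferase luminescence.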

In assay [9] the target is Nuclear receptor subfamily 1 group I member 2 (Rattus norvegicus) (UniProt Q9R1A7). The experiment in a line: Rat pregnane X receptor (rPXR) activation by small molecules, qHTS assay (AID 1346983). Also: nearly all actives have a fitted effect of over 20% in size. The settings on record: rPXR luciferase reporter cells, One-Glo luminescence, 24 h; max activation: stronger effect = higher value. In a few lines: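 Luminescent readout (One-Glo luciferase, 30 min room temperature) followed 24 hr compound treatment at 37 C of rPXR cells plated 2,000 per well and preincubated 5hr; qHTS format with compounds delivered in DMSO.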
% is scaled to controls: 0 for no effect and ±100 for the full control effect.

Chain of Cytochrome P450 2C9 (Homo sapiens) (P11712 whole entry, looked up): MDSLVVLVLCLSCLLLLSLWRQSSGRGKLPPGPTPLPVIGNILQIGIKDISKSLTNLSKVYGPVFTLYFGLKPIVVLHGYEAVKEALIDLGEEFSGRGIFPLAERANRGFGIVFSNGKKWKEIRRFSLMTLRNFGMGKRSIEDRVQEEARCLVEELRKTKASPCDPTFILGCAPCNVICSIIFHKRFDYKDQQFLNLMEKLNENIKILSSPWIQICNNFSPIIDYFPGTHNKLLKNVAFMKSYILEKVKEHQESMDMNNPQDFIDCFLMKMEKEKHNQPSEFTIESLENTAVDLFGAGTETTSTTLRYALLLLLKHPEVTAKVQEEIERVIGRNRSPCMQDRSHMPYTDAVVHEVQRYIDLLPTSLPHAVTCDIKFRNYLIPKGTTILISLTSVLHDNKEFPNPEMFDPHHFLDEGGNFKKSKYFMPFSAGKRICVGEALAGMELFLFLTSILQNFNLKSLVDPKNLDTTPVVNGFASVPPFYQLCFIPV
Chain of Cytochrome P450 2C19 (Homo sapiens) (P33261 whole entry, looked up): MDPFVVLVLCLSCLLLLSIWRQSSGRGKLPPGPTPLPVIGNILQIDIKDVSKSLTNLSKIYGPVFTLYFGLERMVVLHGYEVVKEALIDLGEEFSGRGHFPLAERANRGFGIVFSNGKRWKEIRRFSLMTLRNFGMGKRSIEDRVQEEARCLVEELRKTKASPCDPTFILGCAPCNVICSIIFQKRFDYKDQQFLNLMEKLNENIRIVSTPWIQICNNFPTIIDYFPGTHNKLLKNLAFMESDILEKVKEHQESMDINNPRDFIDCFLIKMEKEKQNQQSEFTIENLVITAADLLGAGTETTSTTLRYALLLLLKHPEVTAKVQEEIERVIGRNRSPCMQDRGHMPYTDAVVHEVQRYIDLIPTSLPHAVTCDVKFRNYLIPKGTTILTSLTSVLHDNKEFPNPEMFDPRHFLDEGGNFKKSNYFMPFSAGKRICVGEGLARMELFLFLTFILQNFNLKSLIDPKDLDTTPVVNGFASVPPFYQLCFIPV
Chain of Nuclear receptor subfamily 1 group I member 2 (Homo sapiens) (O75469 whole entry, looked up): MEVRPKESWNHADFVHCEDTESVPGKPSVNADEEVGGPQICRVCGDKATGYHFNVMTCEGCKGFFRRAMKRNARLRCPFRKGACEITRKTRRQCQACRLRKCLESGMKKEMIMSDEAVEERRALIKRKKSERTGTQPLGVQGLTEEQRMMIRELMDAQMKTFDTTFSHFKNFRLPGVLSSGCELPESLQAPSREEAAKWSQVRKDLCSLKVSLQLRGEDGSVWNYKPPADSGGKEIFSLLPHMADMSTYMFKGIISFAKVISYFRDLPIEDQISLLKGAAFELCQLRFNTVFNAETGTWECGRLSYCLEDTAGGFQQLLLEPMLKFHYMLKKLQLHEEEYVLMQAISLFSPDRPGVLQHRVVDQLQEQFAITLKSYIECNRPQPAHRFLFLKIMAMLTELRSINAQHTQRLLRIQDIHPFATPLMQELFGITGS
Chain of Cytochrome P450 2D6 (Homo sapiens) (P10635 whole entry, looked up): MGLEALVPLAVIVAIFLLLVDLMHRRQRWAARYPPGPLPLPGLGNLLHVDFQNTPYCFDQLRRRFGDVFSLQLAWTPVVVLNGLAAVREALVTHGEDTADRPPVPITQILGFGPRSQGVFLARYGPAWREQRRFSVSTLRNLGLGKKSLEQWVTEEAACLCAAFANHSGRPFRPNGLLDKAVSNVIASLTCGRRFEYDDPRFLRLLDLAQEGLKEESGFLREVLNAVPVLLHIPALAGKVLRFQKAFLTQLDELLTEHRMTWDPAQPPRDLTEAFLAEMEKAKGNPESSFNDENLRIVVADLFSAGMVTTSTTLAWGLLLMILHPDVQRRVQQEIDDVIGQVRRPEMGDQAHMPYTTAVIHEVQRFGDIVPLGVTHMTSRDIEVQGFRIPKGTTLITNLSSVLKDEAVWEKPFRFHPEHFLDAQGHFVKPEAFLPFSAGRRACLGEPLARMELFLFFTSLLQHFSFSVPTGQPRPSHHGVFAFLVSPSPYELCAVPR
Chain of Nuclear receptor subfamily 1 group I member 2 (Rattus norvegicus) (Q9R1A7 whole entry, looked up): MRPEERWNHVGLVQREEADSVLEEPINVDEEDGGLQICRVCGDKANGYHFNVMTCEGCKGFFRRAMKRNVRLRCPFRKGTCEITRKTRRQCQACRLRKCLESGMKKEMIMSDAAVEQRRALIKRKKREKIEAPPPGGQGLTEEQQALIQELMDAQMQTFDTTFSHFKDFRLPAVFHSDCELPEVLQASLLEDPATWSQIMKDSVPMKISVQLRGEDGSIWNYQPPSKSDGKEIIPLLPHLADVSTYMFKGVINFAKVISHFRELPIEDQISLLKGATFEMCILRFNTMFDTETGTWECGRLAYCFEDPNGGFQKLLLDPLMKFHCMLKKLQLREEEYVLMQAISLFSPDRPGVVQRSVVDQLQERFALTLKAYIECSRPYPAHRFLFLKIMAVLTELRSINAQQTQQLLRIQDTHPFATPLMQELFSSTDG

Take `CCCCc1oc2ccc(NS(C)(=O)=O)cc2c1C(=O)c1ccc(OCCCN(CCCC)CCCC)cc1`: in assay [1], the Potency entry is “inactive”. Further, the Potency is 26.6 µM (active) in [2], 11 µM (active) in assay [3], 9.77 µM (active) in assay [4] and 34.7 µM (active) in assay [5].
For `Cc1c(C)c2c(c(C)c1O)CCC(C)(COc1ccc(CC3SC(=O)NC3=O)cc1)O2` (stereo not drawn), the Potency entry in assay [1], in assay [2] and in [3] was “inactive” throughout. In assay [5], the Potency was 5.03 µM (active) and 4.9 µM (active).
With `Cc1ccc2oc(CN(Cc3ccccc3)C(=O)Nc3c(F)cc(F)cc3F)c(-c3ccc(Cl)cc3)c2c1`, the Potency entry in assay [1] and in [2] was “inactive” throughout. The Potency in assay [6] was 3.74 µM (active); in assay [3] it was 0.194 µM (active); in assay [4], 10.9 µM (active); in assay [5] it was 4.34 µM (active).
Consider `CCCCCCC[N+](CC)(CC)CCCCc1ccc(Cl)cc1`, for which the Potency result in assay [1], in [6], in assay [7], in assay [8], in assay [4] and in assay [5] was “inactive” each time. Besides, in [3], the Potency is 0.219 µM (active).
`Fc1ccc([C@@H]2CCNC[C@H]2COc2ccc3c(c2)OCO3)cc1`: the Potency result in [1], in [6], in [4] and in assay [5] was “inactive” throughout.
For the compound `CC(C)=CCOc1ccc(/C=C/C(=O)c2ccc(OCC=C(C)C)cc2OCC(=O)O)cc1`, the Potency entry in assay [1], in assay [2] and in assay [6] was “inactive” throughout. Besides, the Potency in assay [5] was 15.5 µM (active).
As to `CCCCCOC(=O)CCCC`, the Potency entry in [1], in assay [2], in [6], in assay [3], in assay [4] and in assay [5] was “inactive” throughout.
As to `C/C=C(\C)C(=O)OCc1ccccc1`, the Potency result in [1], in assay [2], in assay [6], in [4] and in [5] was “inactive” each time.
Turning to `CN(C)[C@@H]1C(=O)C(C(N)=O)=C(O)[C@@]2(O)C(=O)C3=C(O)c4c(O)cccc4C[C@H]3C[C@@H]12`, the Potency result in assay [1], in assay [2], in assay [6], in assay [3] and in [5] was “inactive” in each case.
Regarding `CCCCCCCCCCCCCCCC(=O)OC[C@H](O)[C@H]1OC(=O)C(O)=C1O`, the Potency result in assay [1], in [2] and in assay [6] was “inactive” each time. In [4], the Potency was 79.6 µM (active).
On to `Nc1ccc(N)c2ccccc12`, for which the Potency result in [1] is “inactive”. For the same compound, the Potency is 8.63 µM (active) in assay [6], 3.99 µM (active) in [3], 3.17 µM (active) in assay [4] and 3.99 µM (active) in assay [5].
Consider `CCOC(=O)/C=C(C)/C=C/C=C(C)/C=C/c1c(C)cc(OC)c(C)c1C`, for which the Potency entry in assay [1], in assay [2], in [7] and in assay [8] was “inactive” throughout. The Potency was 11 µM (active) in assay [4] and 6.17 µM (active) in assay [5].
Take `CN(C)c1ccc(C2(c3ccc(N(C)C)cc3)OC(=O)c3cc(N(C)C)ccc32)cc1`: the Potency entry in assay [1], in assay [2], in assay [6] and in assay [3] was “inactive” in each case. The results for the Potency in assay [4] and in assay [5] were 1.41 µM (active) and 3.16 µM (active), respectively.
Regarding `CC(C)(C)CC(C)(C)c1ccc(OCCOCC[N+](C)(C)Cc2ccccc2)cc1`, the Potency entry in [1] and in [4] was “inactive” each time. For the same compound, the Potency in [2] was 61.1 µM (active); in [5], 79.6 µM (active) and inactive.
Regarding `Cc1ccc(-n2nc(C(C)(C)C)cc2NC(=O)Nc2ccc(OCCN3CCOCC3)c3ccccc23)cc1`, the Potency entry in assay [1] and in assay [2] was “inactive” throughout. For the same compound, the Potency in [6] is 23.7 µM (active); in assay [3], 15.5 µM (active); in assay [4], 3.89 µM (active); in assay [5], 6.92 µM (active).
On to `CC(C)C(C)(C)C(C)(C)C(C)(C)S`, for which, in assay [1], the Potency result was “inactive”. For the same compound, the Potency in assay [6] is 27.3 µM (active); in [3], 39.9 µM (active); in assay [5] it was 46.1 µM (active).
Regarding `CCCN(CCC)c1c([N+](=O)[O-])cc(C(F)(F)F)c(N)c1[N+](=O)[O-]`, the Potency was 54.3 µM (active) in [1]; 54.3 µM (active) in assay [2]; 4.84 µM (active) in [6]; 2 µM (active) in assay [4]; 20 µM (active) in assay [5].
`Cc1cccc2c1cc1ccc3cccc4ccc2c1c34`: the Potency result in assay [1], in assay [6], in assay [3], in assay [4] and in assay [5] was “inactive” throughout.
For `O=c1[nH]sc2cc(Cl)ccc12`, the Potency result in assay [1], in assay [2], in [6], in [3] and in assay [4] was “inactive” each time. The Potency in assay [5] was 13.8 µM (active).
Take `COC(=O)C1=C(C)NC(C)=C(C(=O)OCCc2ccc(N3CCN(C(c4ccccc4)c4ccccc4)CC3)cc2)C1c1cccc([N+](=O)[O-])c1` (stereo not drawn): the Potency entry in assay [1], in assay [2] and in assay [6] was “inactive” each time. The figures for the Potency in [4] and in assay [5] were 7.76 µM (active) and 0.436 µM (active), respectively.
On to `Nc1c2ccccc2nc2ccccc12`, for which the Potency is 12 µM (active) in [1]; 700 nM (active) and 11 µM (active) in assay [3]. Further, the Potency result in assay [2], in assay [4] and in assay [5] was “inactive” in each case.
For the compound `CCc1cc(Cc2cc(CC)c(N)c(CC)c2)cc(CC)c1N`, the Potency in assay [6] is 21.7 µM (active); in assay [3], 25.2 µM (active); in assay [4], 0.71 µM (active).
`CC[C@@]1(O)C(=O)OCc2c1cc1n(c2=O)Cc2cc3c(CN(C)C)c(O)ccc3nc2-1`: the Potency result in assay [6], in assay [7], in [8] and in assay [5] was “inactive” in each case. The max activation in [9] was -5.54% (inactive).
`NC(=O)C1(N2CCCCC2)CCN(CCCN2c3ccccc3CCc3ccc(Cl)cc32)CC1`: the Potency in [6] was 1.33 µM (active); in assay [5], 7.76 µM (active).
On to `CCN(C(=O)N(CC)c1ccccc1)c1ccccc1`, for which the Potency result in assay [2] and in assay [3] was “inactive” throughout. In addition, the results for the Potency in assay [6], in [4] and in assay [5] were 30.6 µM (active), 7.96 µM (active) and 7.1 µM (active), respectively.
With `CN1CCC(Nc2ncc3ncnc(Nc4ccc(F)c(Cl)c4)c3n2)CC1`, the Potency in assay [6] was 10.6 µM (active); in assay [8], 28.2 µM (active); in [3], 6.92 µM (active). Also, in [5], the Potency entry was “inactive”.
Take `N/C(=N\N=C\c1ccc(Cl)cc1)N/N=C/c1ccc(Cl)cc1`: the Potency was 11.9 µM (active) in assay [6], 2.19 µM (active) in assay [4] and 13.8 µM (active) in assay [5]. The Potency result in assay [7] and in assay [8] was “inactive” each time.
Regarding `COc1ccc(C(=O)/C(Br)=C\C(=O)O)cc1`, the Potency in [6] was 21.7 µM (active); in assay [3] it was 63.3 µM (active); in assay [4] it was 35.6 µM (active); in [5], 25.2 µM (active). For the same compound, in assay [9], the max activation was -6.96% (inactive). The Potency result in [7] and in assay [8] was “inactive” each time.
